Screens deposited in PubChem by University of Kansas High Throughput Screening Laboratory.
Pf apPOL block: Pf-apPOL DNA polymerase inhibition | Recombinant Pf-apPOL, molecular beacon fluorescence, 1.5 h | AID 1794808 | 0.25% of 210,000 active | inhibition, % at 10 µM
mHTT CaM bind: mHTT-calmodulin interaction abrogation | AlphaScreen His-mHTT/GST-CaM binding, luminescence | inhibition, % at 15 µM | 3.6% of 190,000 active | AID 1671202;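 further: 0% = both proteins with DMSO and 100% = one protein alone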
Starred values were filed as active, the others as inactive; nt = not tested or not shown. Many of the other results were omitted from the sample, so hits are more common in it than they were. No stated cut-off is given here; in the data, active means inhibition above about 50%; inactive means the rest.

SMILES | Pf apPOL block | mHTT CaM bind
Cc1ccc(O)c(NC(=O)c2nn3c(c2Cl)NC(c2ccccc2)CC3C(F)(F)F)c1 (centres undefined) | -2 | 54*
O=C(Nc1cc(F)ccc1F)C1CCN(c2ncnc3c2nc2n3CCCCC2)CC1 | -3 | 1
CCc1ccc(C2CC(c3cc(OC)ccc3OC)n3ncnc3N2)cc1 (centres undefined) | -7 | 51*
O=C1NC(=S)SC1=Cc1ccc(Sc2ccc(Cl)cc2)c([N+](=O)[O-])c1 | 69* | nt
O=[N+]([O-])c1ccc(-c2cn3c(n2)SCC3)cc1 | -13 | 18
COc1ccc(S(=O)(=O)N2CC3CN(C(=O)c4ccncc4)CC(C2)O3)cc1 | -4 | 1
O=C(Nc1nccs1)c1cn(-c2ccccc2)nc1-c1ccc2c(c1)OCCO2 | 1 | 31
CCOc1ccc(/C=C2\SC(=NS(=O)(=O)c3ccc(C)cc3)NC2=O)cc1 | -3 | 51*
O=C1[C@H](Cc2ccccc2)NCCCC[C@@H](c2ccco2)N1Cc1ccccc1 | -3 | 27
CC(=O)c1c(C)[nH]n(-c2ccccc2)c1=O | -2 | 4
COc1cc(/C=C2\C(=O)ON=C2C)cc(Br)c1OCc1ccc(F)cc1 | 8 | 46
O=C(Nc1nnc(SCc2cn3ccccc3n2)s1)c1cc(-c2ccco2)on1 | 12 | -6
Cn1c(=O)[nH]c(=O)c2c1nc(N1CCOCC1)n2CC(O)COc1ccc(Cl)cc1Cl (centres undefined) | -5 | -3
O=C(c1cccs1)N1CCN(c2cc(N3CCCCCC3)c(F)cc2[N+](=O)[O-])CC1 | -11 | 60*
FC(F)(F)C1CCN(c2ccc(-c3nc(-c4ccccc4)cs3)cn2)CC1 | 11 | nt
COCCC1CCN(C(=O)c2ccc(C)nc2)CC1 | -1 | -2
O=[N+]([O-])c1ccc(N2CCc3ccccc32)c([N+](=O)[O-])c1 | 2 | 56*
Cc1ccc(CN2CCN(C3CCN(C(=O)Nc4ccc(F)c(Cl)c4)CC3)C2=O)cc1 | -2 | 17
COc1ccc(C2SCCN2S(=O)(=O)c2ccc(C)c([N+](=O)[O-])c2)cc1OC (centres undefined) | 7 | 19
COc1ccccc1CCC(=O)N1CCCC(c2noc(-c3cccc(F)c3)n2)C1 (centres undefined) | -2 | 10
COc1ccc(C(C2=C(O)CC(C)(C)CC2=O)C2C(=O)CC(C)(C)CC2=O)cc1O (centres undefined) | 2 | 2
O=C(NC(Nc1ccccc1Cl)C(Cl)(Cl)Cl)c1cccc([N+](=O)[O-])c1 (centres undefined) | -4 | 74*
Oc1c(C=NCc2ccccc2)[nH]c2ccc(Br)c(Cl)c12 | 8 | 36
COc1cccc(CNC(=O)C2(C)CCCN(C(=O)Cc3cccs3)C2)c1 (centres undefined) | -4 | -5
c1ccc(-c2nc(-c3cccnc3)[nH]c2-c2ccccc2)cc1 | -3 | nt
SMILES | Pf apPOL block | mHTT CaM bind
Cc1ccc(C2CC(C(F)(F)F)n3nc(C(=O)Nc4cccc(CCC#N)c4)cc3N2)cc1 (centres undefined) | -1 | 18
COc1ccccc1N1CCN(CC(O)COc2ccc(Cl)c(C)c2)CC1 (centres undefined) | 2 | 99*
O=C(NCc1ccc(F)cc1)N1CC2CCCN2c2ccccc21 (centres undefined) | -4 | 77*
CC1CN(c2ccc([N+](=O)[O-])cc2C2Oc3[nH]c(=O)[nH]c(=O)c32)CC(C)O1 (centres undefined) | -5 | 4
O=c1c2ccccc2nc(/C=C/c2ccc3c(c2)OCO3)n1CCO | 13 | 1
O=C(Cc1ccc(Br)cc1)Nc1ncc([N+](=O)[O-])s1 | -3 | 12
COc1ccc(C(=O)N2CCN(c3ccc(N4CCCCCC4)nn3)CC2)cc1OC | -10 | -4
CCCCS(=O)CSc1nc(C)cc(C)c1C#N (centres undefined) | 5 | 2
CC1(C(=O)NC2CCCCCCC2)Cc2ccccc2C(=O)N1CCCN1CCOCC1 (centres undefined) | 0 | 1
COc1ccc(C)cc1NC(=O)C1c2cc(OC)c(OC)cc2C(=O)N2CCc3ccccc3C12 (centres undefined) | -8 | 57*
CC(C)C(=O)N1CCc2nc3cc(-c4ccccc4Cl)[nH]n3c(=O)c2C1 | 13 | 58*
CSc1nc(N)n(-c2cc(Cl)cc(Cl)c2)n1 | -6 | nt
CCCc1ccc(OCC(O)CN2CCN(c3ccc(OC)cc3)CC2)cc1 (centres undefined) | 1 | 61*
CC1=NN(c2ccccc2)C(=O)/C1=C/c1ccc(-c2ccc([N+](=O)[O-])cc2)o1 | 0 | 1
O=C1[C@H](Cc2ccccc2)NC/C=C\C[C@@H](c2ccc(Cl)cc2)N1Cc1ccc(Cl)cc1 | 1 | 99*
C/C=C(\C)CN1CCN(C/C=C/c2ccccc2)CC1 | 7 | 7
COc1cc(/C=C2\Sc3ccccc3C2=O)cc2sc(=O)oc12 | 0 | 13
COc1ccccc1Oc1coc2cc(OC(=O)c3ccco3)ccc2c1=O | -2 | 11
C=C1CCN([C@@H](CC(C)C)C(=O)Nc2ccc(OC)cc2)S(=O)(=O)c2ccccc21 | -4 | 1
O=C(Nc1ccc(I)cc1)C1COc2ccccc2O1 (centres undefined) | -7 | -37
Cc1ccc(Cn2c(CN3CCC(C(=O)NCc4ccco4)CC3)cc3ccccc32)cc1 | 2 | 38
CCSc1nnc2c(n1)OC(c1ccco1)N(C(C)=O)c1ccccc1-2 (centres undefined) | 5 | 8
